From the OligoGym collection come the findings set out here.
Also: reference of the scale not given here.

One assay addresses NT5C3L. Description: pooled miR-30 sensor sort-seq; sequence = guide strand. The following applies: shRNA.
As to ATTGGACTCTCTAACCACCTGG, the sensor-assay potency score (higher = more potent) was determined as 0.547.
The same measure, in the same setting: for TTGTGTGCTTTGGTCCACCATT the value was -1.32; for TCAGAAATCACCTGTAACCGGT, -0.094.
AAACTTCTGAATCTTCTGCTGA: the sensor-assay potency score (higher = more potent) is -0.000526.
TTGCATTGGACTCTCTAACCAC gave a sensor-assay potency score (higher = more potent) of -0.0742.

The target of a further assay is NTHL1. Described as above. The following applies: shRNA.
In turn, TTTTCCTCGCTTCTGCTGCAGC came in with a sensor-assay potency score (higher = more potent) of -0.814.
Still for that read-out and setting: for TAGATGAGCTTGCCCAGCGTGG the value was -1.11; for TCATCTGTCTGCAGGATGCTGT, -0.751.
As for TTGACCAGCTGTTGCTGCCAGT, the sensor-assay potency score (higher = more potent) is -1.05.
Same read-out and setting: for ATCAGTGACAGCAGCACCTGGT the value was -0.43; for TTCTGTGCACATGCGTGTCCAC, -0.487.
The same measure, in the same setting: for TTGGTTGCCTTCTTGGTCCACC the value was -0.633; for TATTTCACCTTGCTCCTCCAGA, -0.193; for TTTTTGTTCCTCATGGCACGGA, 0.281.
Regarding TTCTTGGTCCACCTCAGCCTGT, the sensor-assay potency score (higher = more potent) was -1.58.
As for TTGATGTATTTCACCTTGCTCC, the sensor-assay potency score (higher = more potent) was -0.737.
ATGTATTTCACCTTGCTCCTCC yielded a sensor-assay potency score (higher = more potent) of 0.0621.

A further assay deals with NTM. Described as above. The following applies: shRNA.
In turn, TTGCTCAGAAGGACCACGCGAG displayed a sensor-assay potency score (higher = more potent) of -0.271.
Same read-out and setting: for TTGGCTTCTGAAATGTATGGTG the value was 0.211; for TTGAAGAAGATGAGTTTTGAGA, -0.515; for AATCAGTCTTTTGTCATCCTTG, -0.561.
The same measure, in the same setting: for TTCTTTCCTTCAATCAGTCTTT the value was -0.442.
On the same count and under the same terms, for TTGCACAATGAGGTGGACCCTA the value was -0.498; for TCTGTCTGCACCGAGCAGGTGT, -0.506.
Turning to TTTGTCATCCTTGTACCACTGG, the sensor-assay potency score (higher = more potent) is 0.733.
TTGTCTGTCTGCACCGAGCAGG: the sensor-assay potency score (higher = more potent) was -0.782.

Another assay has as its target NTRK2. The description is as above. Particulars: shRNA.
In turn, TATAGAACCACTGAAGCGCTGG gave a sensor-assay potency score (higher = more potent) of 0.358.
For TATTAGGAACCGGATCACCTGC, the sensor-assay potency score (higher = more potent) was -1.01.
TTTAGTACAGATGTATTTGGAC showed a sensor-assay potency score (higher = more potent) of -0.241.
Turning to TTGTTTGACAGCTGGTACCAGG, the sensor-assay potency score (higher = more potent) was -0.771.
Sequence TTGCCTTTCACAGTGAATGGAA had a sensor-assay potency score (higher = more potent) of 0.0334.
In turn, TTGATGTGCTGAACAAATGTGT displayed a sensor-assay potency score (higher = more potent) of 0.264.
Same read-out and setting: then TTCAACATCATCTTCGTTGATG, with -0.198; and TTTCCTAGACAAACTCGTCAGT, with -0.24.
Regarding TTCACTGCCACCAAGATCTTGT, the sensor-assay potency score (higher = more potent) was found to be 0.258.
Still for that read-out and setting: for TCGTTGATGATTTCTAACCTTT the value was -0.793; for TATGAAACAAAACAAAACCTTT, -1.09.
TTTATCAGTGACGTCTGTGGAA registered a sensor-assay potency score (higher = more potent) of -0.0514.
